Compound activity: PubChem, National Center for Advancing Translational Sciences (NCATS)
KB-V1 MDR tox: KB-V1 MDR subline cytotoxicity; 3.4% of 400,000 active; KB-V1 MDR cells viability, CellTiter-Glo, 72 h; Potency, µM (highest dose often 46.1 µM), most hits filed as cytotoxic; also: % is scaled to controls: 0 for no effect and ±100 for the full control effect; nearly all actives have a fitted effect of over 60% in size
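Readout: CellTiter-Glo luminescence, 10 min after addition. Cells: KB-V1 MDR subline, 72 h at 37 degrees C with compound. Analysis: corrected, normalized data fitted to concentration-effect curves.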
MCF10A rereplic: inducers of DNA re-replication in MCF 10A breast cells. MCF 10A DNA re-replication, Hoechst nuclear intensity, 48 h. Potency, µM (titrated, usually from 46.1 µM), for the others: at the top dose activity, positive = re-replication, most hits filed as activators. 2.9% of 350,000 active. AID 624296; also: % of control where 0% means no effect; nearly all actives have a fitted effect of over 50% in size
ALOX12 inh: blocks human arachidonate 12S-lipoxygenase | purified 12hLO, xylenol orange hydroperoxide absorbance | Potency, µM (titrated, usually from 108 µM), inactives show at the top dose activity change, negative = inhibition, usual class: inhibitors | 1.1% of 580,000 active; also: % is scaled to controls: 0 for no effect and ±100 for the full control effect
Target sequence (P18054 whole entry, looked up): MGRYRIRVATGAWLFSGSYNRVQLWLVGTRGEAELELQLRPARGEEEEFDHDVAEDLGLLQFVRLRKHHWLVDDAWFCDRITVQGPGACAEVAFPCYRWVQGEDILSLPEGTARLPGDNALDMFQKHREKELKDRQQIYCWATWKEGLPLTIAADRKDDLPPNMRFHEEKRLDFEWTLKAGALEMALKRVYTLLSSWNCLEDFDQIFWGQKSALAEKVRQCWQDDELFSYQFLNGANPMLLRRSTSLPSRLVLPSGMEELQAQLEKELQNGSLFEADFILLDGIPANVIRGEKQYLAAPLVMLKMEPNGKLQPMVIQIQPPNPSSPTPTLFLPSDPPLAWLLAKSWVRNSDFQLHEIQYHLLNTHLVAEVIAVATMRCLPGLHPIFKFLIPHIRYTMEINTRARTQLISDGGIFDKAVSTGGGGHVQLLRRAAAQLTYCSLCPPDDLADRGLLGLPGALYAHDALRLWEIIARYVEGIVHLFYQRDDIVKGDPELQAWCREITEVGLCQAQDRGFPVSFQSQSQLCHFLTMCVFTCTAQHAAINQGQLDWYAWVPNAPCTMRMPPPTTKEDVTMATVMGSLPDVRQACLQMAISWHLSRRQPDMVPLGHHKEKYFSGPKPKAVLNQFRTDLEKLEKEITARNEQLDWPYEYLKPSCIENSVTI
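Purified human 12hLO (150 nM final) in 25 mM Hepes, 0.01% Triton X-100, pH 7.0 was preincubated 15 min at room temperature with compound. Then 40 uM arachidonic acid was added, 30 min. Hydroperoxide was read by Fe-XO absorbance ratio 573/405 nm.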
PINK1 expr mod: PINK1 expression modulation | PINK1 immunofluorescence, high-content cytometry, 24 h | Potency, µM (titrated, usually from 76.6 µM), without a hit: at the top dose activation (PINK1 increase), usual class: activators | 0.2% of 410,000 active | AID 624263; active = well fitted activation curve with a large enough effect; inconclusive = small, poorly fitted or top-dose-only effect; cell line not stated here; also: % of control where 0% means no effect; nearly all actives have a fitted effect of over 65% in size
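Decision-based qHTS: stable cells, 24 h exposure to five compound concentrations, CCCP as control. Fixed cells stained for PINK1 plus nuclear, mitochondrial and cell markers, cytometer read.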
KB-3-1 cytotox: kills parental KB-3-1 adenocarcinoma cells. KB-3-1 viability, CellTiter-Glo ATP luminescence, 72 h. Potency, µM (highest dose often 46.1 µM), actives largely listed as cytotoxic. 1.4% of 400,000 active; also: % is scaled to controls: 0 for no effect and ±100 for the full control effect; nearly all actives have a fitted effect of over 60% in size
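Cytotoxicity measured as CellTiter-Glo luminescence after 72 h at 37 C. Compound titrations were pinned onto drug-naive KB-3-1 parental adenocarcinoma cells grown in DMEM with 10% FBS, and normalized data fitted to concentration-response curves.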
SW480 rereplic: DNA re-replication induction in SW480 cells | SW480 DNA re-replication, Hoechst DNA content imaging, 48 h | Potency, µM (series often up to 46.1 µM), inactives show at the highest dose re-replication activation, most hits filed as activators | 1.8% of 340,000 active; also: % of control where 0% means no effect; nearly all actives have a fitted effect of over 55% in size
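Per well, 250 cells were exposed to pinned compound for 48 hr. Nuclear DNA was visualised with Hoechst (40 min, 37 C) and total object intensity recorded by fluorescence scanning.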
Starred values were filed as active, the others as inactive; i = inactive; ? = inconclusive; nt = no result given; [ ] = another dose, or the depositor's remark. Sampled rows, rich in hits. Any-hit rate of the full collection: about 5.8%. Unless noted, calls follow the shape of the dose curve; as a rule, active = well fitted curve in the direction sought with a large enough effect; inconclusive = small, poorly fitted or top-dose-only effect, or another doubt; inactive = no such curve, though single readings can be large; an effect the other way counts as inactive or inconclusive. Potency is read from the fitted curve at half-maximal effect.

SMILES	KB-V1 MDR tox	MCF10A rereplic	ALOX12 inh	PINK1 expr mod	KB-3-1 cytotox	SW480 rereplic
Cc1ccc(C(=O)O)cc1NC(=S)NC(=O)Cc1ccccc1	i	15.0%	?	1.6%	i	-1.6%
COc1ccc(Cc2c(-c3ccc(F)cc3)nc3c(C)cc(Br)cn23)c(C)c1	i	nt	35.5µM*	3.1%	i	nt
CCOC(=O)CSC1=NC(=O)/C(=C/c2ccc(OC)cc2)S1	?	5.8µM*	nt	2.7%	11.6µM*	?
Cc1nn(CCCC(=O)Nc2cc(Oc3ccccc3)cc([N+](=O)[O-])c2)c(C)c1[N+](=O)[O-]	8.2µM*	?	7.9%	6.1%	?	2.7%
CN(C)CCCN(C(=O)c1ccc([N+](=O)[O-])s1)c1nc2cc3c(cc2s1)OCCO3	i	-9.4%	-18.7%	-1.2%	i	?
O=C(CSc1nnc(-c2ccco2)n1Cc1ccccc1)c1ccc(F)cc1	9.2µM*	9.5%	?	2.0%	i	2.7%
Cc1ccc(NC(=O)Cn2c3ncccc3c(=O)n2-c2ccc(C)c(C)c2)cc1	nt	nt	-13.6%	nt	nt	nt
Cc1cc(C)[n+](C)n1-c1ccccc1	nt	nt	17.8µM*	nt	nt	nt
CCNC(=O)NC(=O)CN(C)Cc1cc(C)c(OC)c(C)c1	nt	nt	-0.1%	nt	nt	nt
O=C(Nc1ccsc1C(=O)NC1CCCCC1)c1ccccc1	4.61µM*	12.2%	-18.6%	5.7%	i	2.9%
COc1ccccc1-c1nnc2n1C(C(=O)NCc1ccc(F)cc1)CC2 (centres undefined)	nt	nt	0.4%[6.33 µM]	nt	nt	nt
Cc1cc2cc(CNC(=S)Nc3ccc(OC(F)(F)F)cc3)ccc2n1C	i	?	39.8µM*	9.1%	i	-2.1%
COc1ccc(CNC(=O)N2CCCCCC2CN2CCOCC2)cc1 (centres undefined)	nt	nt	29.4%	nt	nt	nt
O=C1N(CC2CCC2)CCCC12CCN(Cc1ccc(-c3ccn[nH]3)s1)C2 (centres undefined)	nt	nt	9.2%	nt	nt	nt
C=CCOc1cccc(/C=N/NC(=O)C(=O)NCCCOC)c1	nt	nt	-8.2%	nt	nt	nt
Cc1cc(C)cc(NC(=O)C2CCC(CNC(=O)[C@@H]3Cc4ccccc4CN3)CC2)c1 (some centres undefined)	i	?	-18.3%	11.8%	i	18.4µM*
O=c1c2ccccc2c(=O)n(-c2ccccc2)n1CCCCBr	i	7.31µM*	?	-1.2%	i	-2.5%
CO/N=C/c1ccc(OC)c(Oc2nc(OC)cc(OC)n2)c1	i	16.4µM*	-0.4%	7.6%	18.4µM*	18.4µM*
Cc1occc1-c1nnc(SCC(=O)Nc2ccc(F)cc2)n1Cc1ccccc1	8.2µM*	?	-21.0%	-1.5%	?	26.1%
COc1ccc2cc(C(=O)N3CCN(Cc4ccccc4)CC3)c(C)nc2c1	nt	nt	19.8%	nt	nt	nt
CCC(=O)OCOc1ccc(/C=C2/CCC(CN(C)C)C2=O)cc1 (centres undefined)	?	?	35.5µM*	-2.0%	?	11.6µM*
CCCCOc1ccc(CNn2c(C)nc3ccccc3c2=O)cc1	i	?	8.2%	29.7%[38.3 µM]	i	-3.9%
Cc1cc(Br)cnc1NC(=S)Nc1ccc(F)cc1F	i	-23.8%	14.1µM*	?	i	0.5%[1.84 µM]
CCOC(=O)C1=C(c2ccccc2)NC(=S)NC1c1cccc([N+](=O)[O-])c1 (centres undefined)	14.6µM*	11.1%	-14.6%	4.6%	i	-1.8%
O=C(NCCc1ccccc1)c1ccc2nc(-c3ccco3)c(-c3ccco3)nc2c1	?	20.6µM*	nt	-3.8%	?	?
SMILES	KB-V1 MDR tox	MCF10A rereplic	ALOX12 inh	PINK1 expr mod	KB-3-1 cytotox	SW480 rereplic
C[C@@]12C(=O)Nc3cc(Cl)ccc3C(=O)N1[C@H]1c3cc(Cl)ccc3OC[C@@H]1[C@@H]2c1ccccc1	?	?	-2.1%	6.3%	?	?
COc1ccc(-c2nnc(SCC(=O)Nc3ccc(C)cc3C)[nH]c2=O)cc1	nt	nt	3.5%	nt	nt	nt
O=C1C=C(Nc2ccccc2)C(=O)c2ccccc21	?	3.7%	17.9%	0.2%	?	?
COc1cccc(CN2CC3(C2)C(=O)N(Cc2ccccc2Cl)C(=O)[C@@H]2C[C@@H](O)CN23)c1	nt	nt	5.1%	nt	nt	nt
Cc1cc(C(C)(C)C)cc(C)c1C[n+]1ccc2ccccc2c1	i	?	-6.9%	44.7µM*	1.64µM*	2.3%
Cc1ccccc1N=C1Nc2cccc3cccc1c23	nt	nt	-9.1%	nt	nt	nt
OCc1nc2ccccc2n1CC(O)Cn1ccc2ccccc21 (centres undefined)	20.6µM*	5.5%	0.0%	1.1%	?	-2.7%
COc1ccccc1-c1cncnc1Nc1ccc(F)cc1	nt	nt	?	0.1%	nt	nt
CCc1c(C)sc(NC(=O)c2cc(CC(C)C)on2)c1C#N	i	11.5%	9.1%	-0.1%	i	-9.6%
CCN(Cc1ccccc1)C(=O)c1[nH]c2ccc(OC)cc2c1C	i	13.2%	7.1%	1.2%	i	1.2%
COc1cc(Nc2c3c(nc4ccccc24)CCC3)cc(OC)c1OC	3.66µM*	8.2µM*	21.6%	26.1%	2.31µM*	13µM*
CC(=O)Oc1cccc(C(=O)Nc2ccc(-c3nc4ccccc4o3)cc2)c1	nt	nt	-26.2%	nt	nt	nt
CC(=O)c1c(C)[nH]c(C(=O)Nc2cccc(C(F)(F)F)c2)c1C	13µM*	3.9%	-9.0%	?	?	8.7%
Cc1nc(NC2=NCN(CCCN3CCOCC3)CN2)nc2c(C)cccc12	i	?	nt	-1.7%	8.2µM*	?
CC1=NOC(=O)/C1=C\c1ccc(-c2ccc(Br)cc2C(=O)O)o1	?	12.7%	?	0.0%	i	-1.1%
COc1ccc2nc(N3CCC(C)CC3)c(C#N)cc2c1	i	5.8µM*	?	5.1%	i	20.6µM*
CCOC(=O)N1CCN(c2c(NCc3ccc(F)cc3)c(=O)c2=O)CC1	i	?	-3.0%	11.1%	5.17µM*	3.26µM*
Cc1ccc(C(O)(C(=O)NN(C(=O)c2ccccc2)c2ccccc2)c2ccc(C)cc2)cc1	i	13.6%	-7.3%	10.2%	i	?
COc1cccc(/C=N/NC(=S)Nc2cccc(S(=O)(=O)N(C)C)c2)c1	i	-4.2%	?	0.0%	i	4.7%
CCCNC(=O)/C(=C/c1cn(S(=O)(=O)N(C)C)c2ccccc12)NC(=O)c1ccccc1OC	nt	nt	-25.6%	nt	nt	nt
COCCNC(=O)c1ccc2c(c1)nc(C)n2-c1cccc(F)c1	20.6µM*	12.0%	0.0%	-1.4%	i	4.5%
